Reference: PubChem BioAssay
Calls of active or inactive are those of the source.

Tests used:
[1] = optical density shifts of acrAB sulA E. coli – strain DRC41, OD650, 48 h, E. coli filamentation inducer project, primary screen (AID 1152); settings: higher = more signal, called active from +8 up or from −8 down;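 note: E. coli MC1000 strain DRC41 lacking acrAB efflux pump and sulA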
[2] = probe aLefty1 binding on compound microarray – biochemical, small-molecule microarray, 635/667 nm fluorescence, primary screen (AID 1153); settings: higher = more signal;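 note: score merges spot fluorescence with signal-to-noise ratio from the scanned slide images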
[3] = plasmodial surface anion channel blockers, osmotic lysis – cell-based, P. falciparum Indochina, OD700, 1 h, primary screen (AID 1154); settings: P. falciparum Indochina infected RBC osmotic lysis, higher = more signal, called active from +8 up or from −8 down
[4] = plasmodial surface anion channel blockers, osmotic lysis – cell-based, P. falciparum Indochina, OD700, 2 h, primary screen (AID 1155);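 note: lysis reports solute entry through the parasite surface anion channel PSAC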; settings: P. falciparum Indochina infected erythrocytes, higher = more signal, called active from +8 up or from −8 down
[5] = changes in parasitized red cell lysis, either direction – P. falciparum Indochina, OD700, 3 h, PSAC antagonist project, primary screen (AID 1156); settings: P. falciparum-infected erythrocytes, osmotic lysis, higher = more signal, called active from +8 up or from −8 down
[6] = plasmodial surface anion channel blockers, osmotic lysis – cell-based, P. falciparum Indochina, OD700, 18 h, primary screen (AID 1157); settings: P. falciparum Indochina infected erythrocytes, osmotic lysis OD700, 18 h; higher = more signal, called active from +8 up or from −8 down
[7] = S6 kinase pathway phospho-S6 level changes – cell-based, A549, cytoblot, luminescence, serum-stimulated, primary screen (AID 1158); settings: 5 h, higher = more signal;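 note: serum-stimulated A549 lung adenocarcinoma cells; signal is phosphorylated S6 detected by cytoblot immunostaining with HRP secondary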
[8] = target: NADPH oxidase 2 (Homo sapiens) (UniProt P04839); experiment: compounds shifting NOX2 Amplex Red fluorescence – cell-based, HEK293-NOX2, PMA-stimulated, NOX inhibitor project, primary screen (AID 1159); settings: 45 min, higher = more signal, called active from +8 up or from −8 down; note: test concentration not given here
[9] = target: NADPH oxidase 4 (Homo sapiens) (UniProt Q9NPH5); experiment: compounds shifting NOX4 Amplex Red fluorescence – cell-based, HEK293-NOX4, tetracycline-induced, NOX inhibitor project, primary screen (AID 1160); settings: HEK293-NOX4, Amplex Red H2O2 fluorescence, 45 min; higher = more signal, called active from +8 up or from −8 down
[10] = target: NADPH oxidase 5 (Homo sapiens) (UniProt Q96PH1); experiment: compounds shifting NOX5 Amplex Red fluorescence – cell-based, HEK293-NOX5, NOX inhibitor project, primary screen (AID 1161); settings: HEK293-NOX5, ionomycin, 45 min, higher = more signal
Chain of NADPH oxidase 5 (Homo sapiens) (Q96PH1 whole entry, looked up): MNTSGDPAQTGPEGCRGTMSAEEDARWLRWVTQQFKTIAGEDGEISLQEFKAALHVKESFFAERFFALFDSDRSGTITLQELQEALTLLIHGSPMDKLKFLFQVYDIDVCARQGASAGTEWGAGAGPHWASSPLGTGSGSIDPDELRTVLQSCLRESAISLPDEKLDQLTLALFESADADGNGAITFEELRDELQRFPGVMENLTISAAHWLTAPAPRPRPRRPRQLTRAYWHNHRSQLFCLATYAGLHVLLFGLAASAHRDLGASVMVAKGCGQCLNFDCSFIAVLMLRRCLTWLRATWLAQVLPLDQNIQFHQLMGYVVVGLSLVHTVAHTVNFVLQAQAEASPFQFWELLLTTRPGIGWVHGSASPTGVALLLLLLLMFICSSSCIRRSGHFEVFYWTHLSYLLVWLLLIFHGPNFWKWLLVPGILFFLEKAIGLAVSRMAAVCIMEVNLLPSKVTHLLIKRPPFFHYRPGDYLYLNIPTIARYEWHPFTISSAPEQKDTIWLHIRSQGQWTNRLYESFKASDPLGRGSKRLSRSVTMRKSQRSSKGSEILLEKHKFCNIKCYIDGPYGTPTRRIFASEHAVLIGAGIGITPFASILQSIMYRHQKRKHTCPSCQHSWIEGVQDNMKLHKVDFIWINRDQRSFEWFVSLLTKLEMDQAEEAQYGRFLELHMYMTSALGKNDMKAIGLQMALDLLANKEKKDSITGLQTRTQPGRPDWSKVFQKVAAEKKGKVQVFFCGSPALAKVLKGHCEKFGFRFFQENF

Chain of NADPH oxidase 2 (Homo sapiens) (P04839 whole entry, looked up): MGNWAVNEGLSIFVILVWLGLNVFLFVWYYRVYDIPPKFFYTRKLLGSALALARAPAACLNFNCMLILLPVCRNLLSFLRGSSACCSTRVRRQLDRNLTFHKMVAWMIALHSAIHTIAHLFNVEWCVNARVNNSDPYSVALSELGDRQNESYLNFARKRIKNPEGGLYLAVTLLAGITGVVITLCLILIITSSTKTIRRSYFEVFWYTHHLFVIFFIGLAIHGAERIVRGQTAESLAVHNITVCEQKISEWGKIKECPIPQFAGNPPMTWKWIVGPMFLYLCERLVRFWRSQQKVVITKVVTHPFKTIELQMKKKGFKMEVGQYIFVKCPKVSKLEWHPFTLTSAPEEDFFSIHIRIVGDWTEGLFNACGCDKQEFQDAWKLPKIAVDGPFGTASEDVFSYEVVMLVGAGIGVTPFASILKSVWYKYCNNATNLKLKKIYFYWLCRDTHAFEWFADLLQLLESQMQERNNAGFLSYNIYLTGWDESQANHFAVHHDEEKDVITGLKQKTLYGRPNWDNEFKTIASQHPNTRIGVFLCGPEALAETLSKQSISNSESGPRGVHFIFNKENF
Chain of NADPH oxidase 4 (Homo sapiens) (Q9NPH5 whole entry, looked up): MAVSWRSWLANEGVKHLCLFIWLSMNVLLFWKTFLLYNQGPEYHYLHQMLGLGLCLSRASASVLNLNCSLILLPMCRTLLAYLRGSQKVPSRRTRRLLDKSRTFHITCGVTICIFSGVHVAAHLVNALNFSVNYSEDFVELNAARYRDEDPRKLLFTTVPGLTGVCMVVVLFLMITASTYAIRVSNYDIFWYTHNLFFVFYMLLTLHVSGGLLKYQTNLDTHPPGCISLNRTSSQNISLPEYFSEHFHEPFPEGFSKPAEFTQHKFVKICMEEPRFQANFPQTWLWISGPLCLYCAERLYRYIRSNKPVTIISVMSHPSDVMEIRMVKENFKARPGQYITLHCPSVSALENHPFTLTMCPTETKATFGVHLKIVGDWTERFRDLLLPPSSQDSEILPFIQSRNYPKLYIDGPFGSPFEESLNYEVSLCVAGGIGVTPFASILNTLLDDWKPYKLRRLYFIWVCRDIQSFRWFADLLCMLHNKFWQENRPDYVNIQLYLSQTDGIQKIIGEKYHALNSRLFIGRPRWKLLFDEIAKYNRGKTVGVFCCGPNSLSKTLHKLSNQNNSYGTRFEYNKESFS

Row | Compound | z-score [1] | composite z-score [2] | z-score [3] | z-score [4] | z-score [5] | z-score [6] | z-score [7] | z-score [8] | z-score [9] | z-score [10]
1 | C=CCNC(=O)[C@H]1[C@@H]2C(=O)O[C@@H](c3ccccc3)[C@@H](c3ccccc3)N2[C@@H](c2ccc(OCCO)cc2)[C@]12C(=O)Nc1ccc(C#CC3=CCCCC3)cc12 | 0.951 (inactive) | -0.101 | 2.36 (inactive) | 1.66 (inactive) | -1.04 (inactive) | 1.4 (inactive) | -0.571 | 1.24 (inactive) | -1.05 (inactive) | 1.02
2 | CCCC[C@@H]1C[C@H]1[C@@H](NC(=O)c1ccco1)c1ccc(Cl)cc1 | -1.54 (inactive) | 0.485 | 4.34 (inactive) | 0.904 (inactive) | 0.365 (inactive) | 0.74 (inactive) | -0.321 | -1.72 (inactive) | -2.56 (inactive) | 0.0234
3 | COc1ccc([Si](C)(C)[C@@H]2[C@@H](CCO)O[C@]3(C(=O)N(Cc4ccc(N5C(=O)COc6ccccc65)cc4)c4ccccc43)[C@H]2C)cc1 | -0.163 (inactive) | 0.165 | 3.9 (inactive) | 3.84 (inactive) | 0.746 (inactive) | 2.39 (inactive) | 0.866 | 0.506 (inactive) | 1.46 (inactive) | 1.38
4 | C=CCN1C(=O)[C@]2(O[C@H](CCO)[C@@H]([Si](C)(C)c3ccc(OC)cc3)[C@@H]2C)c2cc(N3CCCCC3=O)ccc21 | 0.143 (inactive) | 0.0004 | 4.68 (inactive) | 2.25 (inactive) | -0.328 (inactive) | 1.7 (inactive) | 1.14 | 0.972 (inactive) | 0.43 (inactive) | 0.801
5 | C=CCN1C(=O)[C@]2(O[C@H](CCO)[C@@H]([Si](C)(C)c3ccc(OC)cc3)[C@@H]2C)c2cc(N3C(=O)c4cccc5cccc3c45)ccc21 | 0.568 (inactive) | 0.178 | 6.44 (inactive) | 4.41 (inactive) | 0.0626 (inactive) | 2.83 (inactive) | 1.03 | 0.924 (inactive) | 0.4 (inactive) | 0.0361
6 | O=C1OCCC/C=C\[C@H]2OC34C=CCN(Cn5nnc6ccccc65)C(=O)[C@H]3N(CCO)C(=O)[C@@H]4C12 (stereo not given in full) | 1.8 (inactive) | 0.16 | 1.55 (inactive) | 0.299 (inactive) | 0.292 (inactive) | 0.335 (inactive) | 1.64 | 1.41 (inactive) | 0.409 (inactive) | 1.92
